A selection: hits, their analogues and other compounds. The true share with any hit is near 1.6%.
KCNQ2 pot: KCNQ2 (rat) channel potentiation. B-score at 10 µM. O88943. AID 2239. hit rate 0.54% among 310,000. CHO-K1 KCNQ2, FluxOR thallium flux fluorescence; hits give high values;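 active means fluorescence ratio B-score at least 3 SD of library B-scores, with initial fluorescence B-score within 3 of them, cut at about 5.3 in these data; same plate scores as AID 2156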;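 further: B-score of peak minus minimum over baseline fluorescence ratio after K+ and Tl+ stimulus; positive B-score means potentiation of KCNQ2 with more thallium influx and brighter signal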
Target sequence (O88943 whole entry, looked up): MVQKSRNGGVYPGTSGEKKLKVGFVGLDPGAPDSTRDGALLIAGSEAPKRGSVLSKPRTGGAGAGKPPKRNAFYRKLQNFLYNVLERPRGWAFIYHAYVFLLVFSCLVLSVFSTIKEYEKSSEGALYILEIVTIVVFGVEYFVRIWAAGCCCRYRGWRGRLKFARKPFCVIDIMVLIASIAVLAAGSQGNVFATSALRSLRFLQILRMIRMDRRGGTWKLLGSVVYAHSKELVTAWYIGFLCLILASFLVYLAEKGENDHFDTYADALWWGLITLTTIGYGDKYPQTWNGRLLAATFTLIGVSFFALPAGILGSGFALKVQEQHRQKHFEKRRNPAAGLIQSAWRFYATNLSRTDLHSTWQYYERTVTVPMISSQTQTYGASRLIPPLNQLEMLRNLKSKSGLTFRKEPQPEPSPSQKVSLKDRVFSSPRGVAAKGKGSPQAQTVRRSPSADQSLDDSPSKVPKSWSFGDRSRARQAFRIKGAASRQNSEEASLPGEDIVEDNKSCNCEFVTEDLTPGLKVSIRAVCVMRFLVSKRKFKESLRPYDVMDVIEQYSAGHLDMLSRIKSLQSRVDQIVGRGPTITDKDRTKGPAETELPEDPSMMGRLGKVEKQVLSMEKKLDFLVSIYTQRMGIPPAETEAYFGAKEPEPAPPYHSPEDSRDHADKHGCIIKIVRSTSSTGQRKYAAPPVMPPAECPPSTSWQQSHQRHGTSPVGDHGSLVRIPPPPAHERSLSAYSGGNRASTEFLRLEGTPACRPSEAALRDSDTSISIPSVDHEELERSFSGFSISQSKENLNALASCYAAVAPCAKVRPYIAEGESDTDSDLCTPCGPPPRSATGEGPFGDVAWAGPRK
KCNQ2 inh: blocks the rat KCNQ2 potassium channel. O88943. CHO-K1 KCNQ2, FluxOR thallium flux, 20 min; hits give low values. B-score at 10 µM. hit rate 1.1% among 310,000. AID 2156;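 active means fluorescence ratio B-score at most minus 3 library SDs, with starting brightness B-score within 2 library SDs, cut at about -5.5 in these data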
A number is an active result; . = inactive; / = no result given.

SMILES	KCNQ2 pot	KCNQ2 inh
Cc1ccc(C)n1-c1ccc(C(=O)NN)cc1	/	.
Cc1cccc(COCC(Cc2ccccc2)N2CCN(C(=O)c3ccc(Cl)c(Cl)c3)CCC2=O)c1 (stereo not drawn)	/	.
O=C(c1cc(-c2ccc(Br)cc2)nc2ccccc12)N1CCC1	.	-6.4
Fc1ccc(Cn2cccc2C2=NC(c3ccccc3)CO2)cc1 (stereo not drawn)	/	.
COC(=O)c1cccc(Nc2ncnc3ccc(C)cc23)c1	/	.
O=C(CO/N=C/c1ccccc1Cl)N1CCCc2ccccc21	.	-6.1
Clc1cccc(-c2nnc(SC/C=C/c3ccccc3)n2Cc2ccco2)c1	.	-8.3
CCC(CC)C(=O)OCC(=O)Nc1cccc([N+](=O)[O-])c1	/	.
O=C(CCc1ccccc1)N/N=C/c1cccc([N+](=O)[O-])c1	.	.
Cc1cccc(-c2cc(C(=O)N/N=C/c3cccnc3)c3ccccc3n2)c1	/	.
CCc1nc2ccccc2c(C(=O)OCC(=O)NC(=O)c2cccn2C)c1C	.	-5.6
O=C(c1cccc(Cl)c1)N1CCC(=O)N(C(COCc2cccc(Cl)c2)Cc2ccccc2)CC1 (stereo not drawn)	/	.
CCOc1ccccc1/C=C(\C#N)C(=O)NC1CC1	/	.
Cc1ccc(NCc2nc3ccccc3n2C)c(C)c1	.	-6.6
Cc1cccc(-c2nc(NCCCN3CCOCC3)c3ccccc3n2)c1	.	-5.9
CCOC(=O)COc1ccccc1C1Nc2ccccc2C(=O)N1c1cccc(Cl)c1 (stereo not drawn)	/	.
C/C(=N\Nc1ccc(C(=O)O)cc1)c1ccc2c(c1)Nc1ccccc1S2	5.35	.
CN(C)CCNC(=S)Nc1ccc(Br)cc1	/	.
O=C1C(c2ccncc2)N(CCC2=CCCCC2)C(=O)CN1C1CCCCC1 (stereo not drawn)	/	.
COc1cc(C(c2nnnn2C2CCCC2)N2CCN(C(=O)c3ccco3)CC2)cc(OC)c1OC (stereo not drawn)	/	.
COC(=O)c1ccc(Cn2nnc3c(=O)[nH]c(C4CCN(S(=O)(=O)c5ccc(F)cc5)CC4)nc32)cc1	/	.
O=C(NC1CCCCC1)C1CC=CCC1C(=O)OCC(Cl)=C(Cl)Cl (stereo not drawn)	.	-5.5
COc1cc(C(=O)OCC(=O)Nc2cccc(S(=O)(=O)N3CCCC3)c2)ccc1OCC(C)C	.	.
COCCCN(C(=S)Nc1cc(Cl)cc(Cl)c1)C(C)c1ccncc1 (stereo not drawn)	.	.
Cc1ccc(N=Nc2ccc(O)cc2)c(Br)c1	.	-5.7
SMILES	KCNQ2 pot	KCNQ2 inh
CNc1ncnc2sc(-c3ccccc3)cc12	.	.
Cc1cc(S(=O)(=O)N2CCCOC2CNC(=O)C(=O)NCc2cccs2)ccc1F (stereo not drawn)	/	.
COCCNc1nc(-c2cc(C)c(C)cc2C)cs1	/	.
CC(CNS(=O)(=O)c1ccc2c(c1)NC(=O)CCS2)c1ccccc1 (stereo not drawn)	.	.
CSc1cccc(NC(=S)N(Cc2ccc(C)cc2)Cc2ccccn2)c1	/	.
CCOc1ccc(S(=O)(=O)N2CCC(C(=O)N3CCc4ccccc4C3)CC2)cc1	/	.
COc1ccc(-c2noc(CSc3nc4ccccc4c(=O)n3-c3ccc(C)cc3)n2)cc1	.	-5.7
N#Cc1ccccc1CCN1C(=O)c2ccccc2C1=O	.	.
O=C(OCC(=O)N(CCc1ccccc1)Cc1ccccc1)c1cccc(O)c1	/	.
COc1ccccc1N1CCN(C(=O)CCCN2C(=O)c3cccc4cccc(c34)C2=O)CC1	/	.
O=C(c1noc2c1CSc1ccccc1-2)N1CCN(c2ccc(Cl)cc2)CC1	.	-7
COc1cccc(/C=N/NC(=O)c2c(-c3ccccc3)noc2C)c1OC	.	-7.32
O=C(O)C1Sc2[nH]c(=O)sc2C2c3ccc(O)cc3OC(=O)C12 (stereo not drawn)	.	.
CCOC(=O)C1CCN(C(=O)c2ccc(OCC(=O)Nc3cccc(C(F)(F)F)c3)cc2)CC1	.	-6.5
COc1ccc(-n2nc3c(c2NC(=O)COc2cccc(OC)c2)CS(=O)(=O)C3)cc1	.	.
O=C(c1sc2ccccc2c1Cl)N1CCN(c2ccc(F)cc2)CC1	.	-6.59
Cc1nc(N)sc1-c1csc(Nc2ccc(Cl)cn2)n1	.	.
S=C(NCc1ccccc1)NC1CCCCC1	.	.
COc1ccccc1NC(=O)N(Cc1ccccc1)c1ccccn1	/	.
COc1ccc(CC(=O)NCCS(=O)(=O)N2CCN(c3ccccc3OC)CC2)cc1	/	.
O=c1c2c(nc(NCCO)n1CC1CCCCC1)-c1ccccc1CC21CCCC1	.	-8.8
COc1cc(N/C(N)=N/c2nc(C)cc(C)n2)c(OC)cc1Cl	.	.
CC(=O)NCCC(=O)Nc1cc(S(=O)(=O)N2CCOCC2)ccc1N1CCCC1	/	.
N#CCC(=O)Nc1ccc(C(=O)NCC(c2ccco2)N2CCCCC2)cc1 (stereo not drawn)	.	.
O=C(Nc1ccccc1Cl)c1cc2ccccc2o/c1=N\O	.	-5.56
SMILES	KCNQ2 pot	KCNQ2 inh
COc1cc(-c2nc(-c3ccc4c(c3)-c3ccccc3S4(=O)=O)c(-c3ccccc3)[nH]2)cc(OC)c1OC	.	-7.01
COc1ccc(NC(=O)C2CCC(=O)N2C(=O)OCc2ccccc2)cc1 (stereo not drawn)	.	.
O=C(Nc1ccccc1N1CCCCC1)c1ncoc1-c1cccc(F)c1	.	-5.8
Cc1ccccc1OCc1nc2ccccc2c(=O)n1/N=C/c1cn[nH]c1-c1ccccc1	/	.
O=C(C1=C[C@H](C2CCCCC2)C[C@H](OCc2ccc(CO)cc2)O1)N1CCOCC1	/	.
O=C(CSc1nnc(COc2cccc3ccccc23)o1)N1c2ccccc2CCc2ccccc21	.	-8.4
O=C(N1CCOCC1)C1(c2ccc(Cl)cc2)CCCC1	/	.
CN(C)c1cccc(/C=C(\C#N)c2ccccc2)c1	.	-5.7
Cc1ccc(NC(=O)CSCc2cc(=O)n3ccsc3n2)cc1	/	.
Cn1c(SCC(=O)N2CCOCC2)nc(O)cc1=O	/	.
Cc1ccc2c(C)c(C(=O)NCCN3CCOC3=O)oc2c1C	5.5	.
Cc1cc2nnc(SCC(=O)NCc3cccs3)n2c2ccccc12	/	.
N#Cc1c(N)oc(-c2ccc3c(c2)OCO3)c1-c1ccc2c(c1)OCO2	/	.
CC(C)(C)C1CCc2c(sc(NC(=O)c3cccs3)c2C(=O)N2CCCCC2)C1 (stereo not drawn)	.	-8.1
CCOc1ccc(N(CC(=O)N/N=C/c2ccc(OC(C)C)cc2)S(C)(=O)=O)cc1	/	.
CN(Cc1ccccc1)C(=O)CCn1c(=O)oc2ccccc21	.	.
CC(=O)C1=C(c2ccccc2)NC(=O)NC1c1ccccc1 (stereo not drawn)	.	.
CN1CCN(c2ccc(Cl)cc2NC(=O)c2cccc(S(=O)(=O)N(C)C)c2)CC1	/	.
Cc1ccc(S(=O)(=O)N(C)C)cc1NC(=O)c1cc(=O)c2ccccc2o1	.	.
CCN(CC)C(=O)N1CCc2ccccc2C1CN1C(=O)c2ccccc2C1=O (stereo not drawn)	.	-6.2
CCOc1ccc(Nc2nc(N)nc(CCl)n2)cc1	.	.
Cc1onc(-c2ccccc2Cl)c1C(=O)N(C)Cc1ccccc1	/	.
COc1ccc(C)cc1NC(=O)Nc1ccc(C(=O)N2CCCC2)cc1	/	.
Cc1cc2oc(=O)cc(CN3CCc4ccccc43)c2cc1Cl	.	-6.4
O=C(OCCNC(=O)c1ccc2ccccc2n1)c1ccc(F)cc1	.	-7.3
Cc1ccc(-c2nnc(N3CCN(C(=O)c4cccs4)CC3)c3ccccc23)cc1	/	.
COc1ccc(OC)c(S(=O)(=O)Nc2cc3c4c(c2)C(C)C(=O)N4CCC3)c1 (stereo not drawn)	.	.
N#CC1CC(c2ccccc2)=NN1c1ccccc1[N+](=O)[O-] (stereo not drawn)	/	.
